Most compounds without a hit are left out; they make up all but 6.9% or so of the library.
MPTP block: inhibitors of mitochondrial permeability transition pore. inhibition, % at 10 µM. 360,000 compounds, 1.4% hits. isolated mouse mitochondria, Ca2+ swelling absorbance, 30 min;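 active means inhibition of 50% or more, scaled per plate between neutral and stimulator controls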;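 further: 0% = DMSO wells given calcium and 100% = 1 mM EGTA wells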
NR3A LBD binder: modulators (binders) of human NR3A ligand-binding domain; 340,000 compounds, 2.5% hits; AID 1259313; NR3A LBD differential scanning fluorimetry, Tm shift; 0% = protein alone, 100% = glycine-bound protein; Tm shift relative to glycine control, % at 25 µM;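 active means melting temperature shift of at least 10% of the positive control shift, at one fixed dose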
SKKanGAS inh: SKKanGAS growth inhibition. inhibition, % at 7.5 µM. 300,000 compounds, 1.3% hits. S. pyogenes SKKanGAS, kanamycin growth, BacTiter-Glo, 6 h. AID 1662;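 active means mean replicate score, as percent of positive control median, at least 50; inconclusive means mean below 50 but one replicate at or above 50; inactive means mean and every replicate below 50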;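 further: strain carries kanamycin resistance gene driven by streptokinase promoter and grows in 40 µg/ml kanamycin; loss of luminescence reflects streptokinase promoter inhibition or plain growth inhibition; 0% = median of DMSO wells and 100% = positive control at its reference dose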
Beta apoptosis: beta cell apoptosis inhibition; INS-1E cytokine-induced death, ATP luminescence, 48 h; percent of positive-control rescue, neutral wells zero; protection from apoptosis, % (test concentration not listed); 300,000 compounds, 0.8% hits;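 active means Every replicate reaches about 75%, or at least half do and their mean reaches it too, limit read from the data; inconclusive means At least half of replicates reach the limit but their mean does not; inactive means Under half of replicates reach the limit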;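 further: 0% = cytokine-treated negative control wells and 100% = positive control rescue; higher means more ATP so stronger rescue from cytokine killing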
CSC inhib: blocks cancer stem cells; cancer stem cell-like cells viability, luminescence; inhibition, % at 7.5 µM; 300,000 compounds, 1.1% hits; in the data active means inhibition above about 75%; inconclusive means no clear call, values can overlap the other calls; tested in HMLE shEcad cells
Mdm2 MdmX PPI: human Mdm2/MdmX binding inhibition; 330,000 compounds, 3% hits; inhibition, % at 8 µM; SaOS-2 split-luciferase Mdm2/MdmX complementation, luminescence;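 active means inhibition of at least 50% at 8 µM in the primary screen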
Target sequence (O15151 whole entry, looked up): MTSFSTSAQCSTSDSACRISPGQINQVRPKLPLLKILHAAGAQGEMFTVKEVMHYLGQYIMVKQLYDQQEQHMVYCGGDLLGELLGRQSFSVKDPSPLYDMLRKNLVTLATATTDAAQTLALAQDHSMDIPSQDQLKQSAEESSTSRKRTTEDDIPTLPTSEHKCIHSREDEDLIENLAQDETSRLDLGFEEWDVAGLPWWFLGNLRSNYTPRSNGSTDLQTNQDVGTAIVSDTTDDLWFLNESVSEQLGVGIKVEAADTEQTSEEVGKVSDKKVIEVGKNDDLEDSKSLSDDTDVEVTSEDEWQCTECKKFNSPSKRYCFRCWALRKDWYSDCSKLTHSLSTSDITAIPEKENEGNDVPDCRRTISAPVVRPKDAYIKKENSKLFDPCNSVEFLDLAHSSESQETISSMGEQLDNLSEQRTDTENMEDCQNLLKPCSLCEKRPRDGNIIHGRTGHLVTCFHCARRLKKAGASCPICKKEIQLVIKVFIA
Target sequence (Q00987 whole entry, looked up): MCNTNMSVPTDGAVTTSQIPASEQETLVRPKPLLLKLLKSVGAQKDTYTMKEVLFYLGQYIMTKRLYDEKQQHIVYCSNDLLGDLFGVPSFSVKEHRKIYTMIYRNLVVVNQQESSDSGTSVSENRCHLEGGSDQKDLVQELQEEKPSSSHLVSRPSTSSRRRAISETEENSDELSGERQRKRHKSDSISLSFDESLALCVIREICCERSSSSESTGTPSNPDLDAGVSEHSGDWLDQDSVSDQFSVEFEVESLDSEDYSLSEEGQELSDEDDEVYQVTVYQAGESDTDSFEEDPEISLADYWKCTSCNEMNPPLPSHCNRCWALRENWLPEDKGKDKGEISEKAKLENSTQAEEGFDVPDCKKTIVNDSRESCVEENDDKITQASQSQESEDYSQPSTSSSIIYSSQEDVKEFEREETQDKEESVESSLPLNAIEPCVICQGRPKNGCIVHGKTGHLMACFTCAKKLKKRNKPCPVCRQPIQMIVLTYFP
The depositor's hits bear a star.

Results for CC(C)COC(=O)c1ccc2c(c1O)C(=O)c1ccccc1C2=O ?
MPTP block: 2; NR3A LBD binder: -12; SKKanGAS inh: 90*; Beta apoptosis: 85*; CSC inhib: 21; Mdm2 MdmX PPI: -30

Results for COc1ccccc1NC(=O)c1ccc(NS(=O)(=O)c2ccc(F)c(Cl)c2)cc1 ?
MPTP block: 20; NR3A LBD binder: 11*; SKKanGAS inh: 9; Beta apoptosis: 8; CSC inhib: 9; Mdm2 MdmX PPI: -3

What do the screens show for `COc1ccc(C(O)c2ncc(-c3cccc(C(F)(F)F)c3)[nH]2)cc1` (stereo not drawn)?
MPTP block: 1

Results for Cc1nnc(SCC2=C(C(=O)O)N3C(=O)C(NC(=O)Cn4nc(C(F)F)cc4C)C3SC2)s1 (stereo not drawn) ?
MPTP block: 0; NR3A LBD binder: 0; SKKanGAS inh: 112*; Beta apoptosis: -1; CSC inhib: -3; Mdm2 MdmX PPI: 6

How did O=C(Nc1cccc(-n2cnnn2)c1)c1ccoc1COc1ccc(Cl)cc1 do in these assays?
MPTP block: 3; NR3A LBD binder: 21*; SKKanGAS inh: 9; CSC inhib: -9; Mdm2 MdmX PPI: -13

How did CCCN1CCN(C(=O)CCc2nnc3ccc(N4CCN(c5cccc(OC)c5)CC4)nn23)CC1 do in these assays?
MPTP block: -1; NR3A LBD binder: 0; SKKanGAS inh: -2; Beta apoptosis: 4; CSC inhib: -24; Mdm2 MdmX PPI: -4

Results for O=[N+]([O-])c1ccccc1N/N=C/c1c[nH]c2ccccc12 ?
MPTP block: 9; NR3A LBD binder: 16*; SKKanGAS inh: 12; Beta apoptosis: 11; CSC inhib: -8; Mdm2 MdmX PPI: -172

How did Cn1nc(C(=O)N2CCN(c3ccccn3)CC2)c2ccccc2c1=O do in these assays?
MPTP block: 0; NR3A LBD binder: 2; SKKanGAS inh: 0; Beta apoptosis: -5; CSC inhib: -4; Mdm2 MdmX PPI: 20

What do the screens show for `CCCCCCCNC1=CC(=O)CC(c2ccccc2)C1` (stereo not drawn)?
MPTP block: 26; NR3A LBD binder: -1; SKKanGAS inh: -7; Beta apoptosis: 91*; CSC inhib: 45; Mdm2 MdmX PPI: 42

Results for COc1ccc(NC(=O)c2cc(-c3cc(C)ccc3O)n[nH]2)cc1Cl ?
MPTP block: 24; NR3A LBD binder: 326*; SKKanGAS inh: -3; Beta apoptosis: 2; CSC inhib: 6; Mdm2 MdmX PPI: -27

What do the screens show for `COc1ccc(N(Cc2ccccc2)C(=O)OC(C)(C)C)c(C(=O)N(C)OC)c1`?
MPTP block: -1; NR3A LBD binder: 3; Beta apoptosis: 3; CSC inhib: 7; Mdm2 MdmX PPI: 12

How did CC(=O)Nc1ccc(NC(=O)/C=C/c2ccc(Cl)cc2)cc1 do in these assays?
MPTP block: 1; NR3A LBD binder: 13*; SKKanGAS inh: -3; Beta apoptosis: 5; CSC inhib: 8; Mdm2 MdmX PPI: -7

Results for Cc1cccc(NC(=O)c2cc(-c3cc(C)c(C)cc3O)n[nH]2)c1 ?
MPTP block: 0; NR3A LBD binder: 14*; SKKanGAS inh: 0; Mdm2 MdmX PPI: -85

How did Nc1[nH]c2cc([N+](=O)[O-])ccc2c1-c1ccccn1 do in these assays?
MPTP block: 14; NR3A LBD binder: 31*; SKKanGAS inh: 1; Beta apoptosis: 9; CSC inhib: 36; Mdm2 MdmX PPI: 28

What do the screens show for `CC(C)C(CCNCc1ccccn1)c1ccc(Cl)cc1` (stereo not drawn)?
MPTP block: 0; NR3A LBD binder: 0; SKKanGAS inh: 0; Beta apoptosis: 3; CSC inhib: -2; Mdm2 MdmX PPI: 18

How did COc1ccc(N2CCN(C(CNC(=O)C(=O)NC3CCCC3)c3ccco3)CC2)cc1 (stereo not drawn) do in these assays?
MPTP block: -1; NR3A LBD binder: -1; SKKanGAS inh: 2; Beta apoptosis: -1; CSC inhib: 25; Mdm2 MdmX PPI: 3

Results for O=c1oc2ccccc2cc1-c1csc(Nc2nc3ccc(F)cc3s2)n1 ?
SKKanGAS inh: -5; Beta apoptosis: 64; CSC inhib: 24; Mdm2 MdmX PPI: 40

How did Cc1ccccc1OCc1nnc(SCC(=O)Nc2ccc3nc(SCC(=O)Nc4ccccc4)sc3c2)n1C do in these assays?
MPTP block: 4; NR3A LBD binder: 17*; SKKanGAS inh: 27; Beta apoptosis: -1; CSC inhib: 10; Mdm2 MdmX PPI: 23

What do the screens show for `CN(Cc1c(C(=O)N/N=C/c2cccs2)nnn1-c1nonc1N)c1ccccc1`?
MPTP block: 4; NR3A LBD binder: 16*; SKKanGAS inh: -3; Beta apoptosis: -5; CSC inhib: -2; Mdm2 MdmX PPI: -12

How did C#CCOCCOCCOCCNc1nc(N2CCN(C(=O)CCCCCCCCCCNC(=O)[C@H]([C@@H](C)CC)n3cc(CCCCN=C(N)N)nn3)CC2)nc(N2CCN(C(=O)CCCCCCCCCCNC(=O)[C@H](CCCCN)n3cc(C)nn3)CC2)n1 do in these assays?
NR3A LBD binder: 3; Beta apoptosis: 98*; CSC inhib: 22; Mdm2 MdmX PPI: 18

What do the screens show for `O=C(N/N=C/c1cn(-c2ccccc2)nc1-c1cccnc1)c1ccc(F)cc1`?
MPTP block: 0; NR3A LBD binder: -7; SKKanGAS inh: -8; Beta apoptosis: 5; CSC inhib: -18; Mdm2 MdmX PPI: 19

What do the screens show for `C(=N\N1CCN(C2c3ccccc3-c3ccccc32)CC1)/c1ccncc1`?
MPTP block: 0; NR3A LBD binder: -5; SKKanGAS inh: -3; Beta apoptosis: -7; CSC inhib: 13; Mdm2 MdmX PPI: 46

Results for O=C1COc2ccc(C(=O)COC(=O)CNC(=O)C3CCCCC3)cc2N1 ?
MPTP block: 1; NR3A LBD binder: -1; SKKanGAS inh: -3; Beta apoptosis: -2; CSC inhib: -9; Mdm2 MdmX PPI: 3

Results for COC(=O)N(C)C[C@@H]1OCc2ccccc2-c2c(n(C)c3ccccc23)C(=O)N([C@H](C)CO)C[C@@H]1C ?
MPTP block: 0

Results for COc1ccccc1NC(=O)Nc1nc(CC(=O)Nc2ccc(F)cc2)cs1 ?
MPTP block: 3; NR3A LBD binder: 33*; SKKanGAS inh: 14; Beta apoptosis: 4; CSC inhib: -14; Mdm2 MdmX PPI: -3

How did COc1ccc(NC(=O)c2cc3ccccc3o2)cc1OC do in these assays?
MPTP block: 1; NR3A LBD binder: 26*; SKKanGAS inh: -11; CSC inhib: -2; Mdm2 MdmX PPI: -39

Results for COC(=O)c1ccc(NCc2c(O)ccc(O)c2Br)cc1Cl ?
MPTP block: 1; NR3A LBD binder: 32*

How did Cc1cc(C)cc(NC(=O)COc2ccc(C(=S)N3CCOCC3)cc2)c1 do in these assays?
MPTP block: 1; NR3A LBD binder: 0; SKKanGAS inh: -4; Beta apoptosis: -3; CSC inhib: 6; Mdm2 MdmX PPI: -1

How did CN(C)c1ccc(/C=N/NC(=O)c2nnn(-c3nonc3N)c2COc2ccc(F)cc2)cc1 do in these assays?
MPTP block: 1; NR3A LBD binder: 11*; SKKanGAS inh: 6; Beta apoptosis: 0; CSC inhib: -4; Mdm2 MdmX PPI: -10

What do the screens show for `N#C/C(=C\c1ccc(Cl)s1)C(=O)N1CCN(c2ccccc2)CC1`?
MPTP block: 0; NR3A LBD binder: -2; SKKanGAS inh: 1; Beta apoptosis: 3; CSC inhib: 0; Mdm2 MdmX PPI: -11

Assay outcomes deposited in PubChem by several laboratories.
